PubChem BioAssay

test system: PRMT1 (protein arginine N-methyltransferase 1); assay: small molecules binding arginine methyltransferase PRMT1 – biochemical, small-molecule microarray, 635 nm fluorescence, primary screen (AID 1088); conditions: higher = more signal;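 further: binding of Prmt1 protein to compounds spotted on small-molecule microarray slides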

| SMILES | composite z-score |
| --- | --- |
| CC[C@@H]1C=C(C(=O)O)[C@H](c2ccc(C)cc2)N1S(=O)(=O)c1ccc(C)cc1 | 0.805 |
| COCC(=C=CC[C@@H](O)c1ccc(OCCO)cc1)C[C@@H](O)c1ccccn1 | 0.37 |
| C=CCN1Cc2ccccc2[C@@H]2OC(c3ccc(OCCCO)cc3)=N[C@]2(CCS(=O)(=O)c2ccccc2)C1=O | 1.55 |
| COc1cc(OC)c(C(O)C2C=CC3C(=O)NC(=O)C3N2Nc2ccccn2)cc1Br (stereo unspecified) | 1.49 |
| COC(=O)[C@H](Cc1ccccc1)N[C@H](/C=C/C1CC1)[C@@H](O)Cc1ccccc1 | -0.108 |
| O=C1C2C=CC(C(O)c3ccc4c(c3)OCO4)N(Nc3ccc([N+](=O)[O-])cc3)C2C(=O)N1c1ccccc1 (stereo unspecified) | 0.66 |
| CC(C)CNC(=O)[C@@]1(Cc2ccccc2I)c2ccccc2C(=O)N(Cc2ccccc2C(F)(F)F)[C@H]1c1ccc(CO)cc1 | 1.15 |
| COc1cc2c(cc1O)C(c1cccs1)N(Cc1cccc(OC(F)(F)F)c1)CC2 (stereo unspecified) | 1.46 |
| C=C(/C(=C/C[C@H](OC(=O)c1ccncc1)c1ccc(OCCO)cc1)c1cc(C(=O)OC)ccc1OC)C(C)C | 1.03 |
| CC1CC/C=C\[C@H]2OC34C=CCN(Cc5ccccc5)C(=O)[C@H]3N(C(C)CO)C(=O)[C@@H]4C2C(=O)O1 (stereo partly specified) | -0.938 |
| CCOC(=O)C[C@H]1[C@H](OC(=O)c2ccc(-c3ccccc3)cc2)[C@@H](NC(=O)c2ccccc2)c2cc(OCCCO)ccc2N1C(=O)Cc1ccc(OC)cc1 | -0.719 |
| COc1ccc(NN2C(C(O)c3ccc(N(C)C)cc3)C=CC3C(=O)N(C4CCCCC4)C(=O)C32)cc1 (stereo unspecified) | 1.51 |
| NC(=O)[C@@H]1[C@H]2C(=O)O[C@H](c3ccccc3)[C@H](c3ccccc3)N2[C@H](c2ccc(O)cc2)[C@@]12C(=O)Nc1ccc(C#CC3=CCCCC3)cc12 | 1.55 |
| C=CCC(OC(C)=O)[C@@H]1[C@@H](N(Cc2ccc(-c3cccc(C(F)(F)F)c3)o2)C(=O)c2cccc3ccccc23)c2cc(OCCCO)ccc2N1C(=O)Cc1ccc2ccccc2c1 (stereo partly specified) | 0.263 |
| O=C1O[C@@H](c2ccccc2)[C@@H](c2ccccc2)N2[C@@H](c3ccccc3OCCO)[C@]3(C(=O)Nc4ccccc43)[C@@H](C(=O)O)[C@H]12 | 1.02 |
| O=C1OCCC/C=C\[C@H]2OC34C=CCN(c5ccc6ccccc6c5)C(=O)[C@H]3N(CCCCCO)C(=O)[C@@H]4C12 (stereo partly specified) | -1.23 |
| Cc1ccc(S[C@]2(C(=O)NCC(C)C)CC(=O)N(Cc3cc(C(F)(F)F)cc(C(F)(F)F)c3)[C@@H]2c2ccc(CO)cc2)cc1 | 0.407 |
| COc1ccc([C@H]2C[C@H]3C(I)=C[C@@H]2C(=O)[C@]32CO2)cc1 | -0.639 |

| SMILES | composite z-score |
| --- | --- |
| C=CCNC(=O)[C@@H]1[C@H]2C(=O)O[C@H](c3ccccc3)[C@H](c3ccccc3)N2[C@H](c2ccc(OCCO)cc2)[C@@]12C(=O)N(C(=O)OCCOC)c1ccc(C#CCC(C(=O)OC)C(=O)OC)cc12 | 1.54 |
| COc1ccc([Si](C)(C)[C@H]2[C@H](CCO)O[C@@]3(C(=O)N(Cc4ccccc4)c4ccc(N5CCCCC5=O)cc43)[C@@H]2C)cc1 | 1.56 |
| C[N+](C)(C)CCCC[C@@H]1NC(=O)[C@@H]2C[C@H](C(=O)NCCCCCN)[C@H](c3ccc(O)cc3)N2C1=O | 1.53 |
| O=C1C2C=CC(C(O)c3ccc(-c4ccccc4)s3)N(Nc3ccccc3)C2C(=O)N1c1ccccc1 (stereo unspecified) | 1.26 |
| COc1ccc(C(=O)Nc2cccc(CN3C(=O)[C@]4(O[C@H](CCn5cc(CCO)nn5)[C@@H]([Si](C)(C)c5ccc(OC)cc5)[C@@H]4C)c4ccccc43)c2)cc1 | 1.06 |
| COC(=O)[C@@]1(Cc2ccccc2)[C@H]2c3cc(C(=O)N4CCCC4)n(Cc4ccc(O)c(OC)c4)c3C[C@H]2CN1C(=O)c1ccccc1 | -0.358 |
| O=C(NCCN1CCOCC1)[C@@H]1c2ccccc2C(=O)N(Cc2cc(C(F)(F)F)cc(C(F)(F)F)c2)[C@H]1c1ccc(CO)cc1 | 1.56 |
| O=C1C2C=CC(C(O)c3cc(C(F)(F)F)cc(C(F)(F)F)c3)N(Nc3ccccc3)C2C(=O)N1c1ccccc1 (stereo unspecified) | 1.29 |
| O=C1OCC=C[C@H]2OC34C=CCN(CCN5CCOCC5)C(=O)[C@H]3N(CCO)C(=O)[C@@H]4[C@@H]12 (stereo partly specified) | 1.15 |
| CCCCCCc1nc(-c2ccc(-c3ccc(Cl)c(Cl)c3)o2)cc2c1[Si](C(C)C)(C(C)C)O[C@H]2c1ccccc1 | 0.287 |
| O=C1C2C=CC(C(O)c3c(F)cccc3Cl)N(Nc3ccccc3F)C2C(=O)N1c1ccccc1 (stereo unspecified) | 0.0998 |
| COc1ccc(C(O)C2C=CC3C(=O)N(C)C(=O)C3N2NC(=O)OC(C)(C)C)c2ccccc12 (stereo unspecified) | 1.57 |
| OCC1C=C(/C=C/c2ccccc2)CN1Cc1ccccc1Br (stereo unspecified) | 0.94 |
| CN1C(=O)C2C=CC(C(O)c3ccc(F)cc3)N(N(c3ccccc3)c3ccccc3)C2C1=O (stereo unspecified) | 0.672 |
| CC(=CC1CCCCC1)[C@@H](NC(=O)c1cccnc1)c1ccc(-c2ccccc2)cc1 | -0.0028 |
| CCN(CC)c1ccc(N2CC=CC34O[C@@H]5C=CCOC(=O)[C@@H]5[C@H]3C(=O)N(CCCCCCO)[C@@H]4C2=O)cc1 (stereo partly specified) | 0.933 |
| C=C(CCCC)/C(=C/C[C@H](OC(=O)c1ccncc1)c1ccc(OCCO)cc1)c1cc(C(=O)OC)ccc1OC | 0.834 |
| COCCOC(=O)N1C(=O)[C@@]2(c3cc(C#CC4(O)CCCCCC4)ccc31)[C@H](c1ccccc1OCCO)N1[C@H](c3ccccc3)[C@H](c3ccccc3)OC(=O)[C@H]1[C@@H]2C(=O)N1CCc2cc(OC)c(OC)cc2C1 | 1.55 |
